# Screens from PubChem BioAssay.
# A selection: hits, their analogues and other compounds. The true share with any hit is near 2.4%.
# MEKK2 WT-MEK5: raises or lowers MEK5 binding to wildtype human MEKK2 PB1 domain | bead flow cytometry, Alexa488-MEK5 binding to MEKK2 WT; actives lie on both sides | binding response (% of control), % at 10 µM | Q9Y2U5 | 290,000 tested, 1.1% active; in the data active = binding response below about 67% or above about 130%
# Pf gamet viab: inhibitors of late stage P. falciparum gametocyte viability. P. falciparum stage V gametocytes, ATP luminescence, 24 h. inhibition, % at 10.9 µM. 150,000 tested, 0.065% active;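 active = inhibition above the mean plus 3 SD of compounds within the control limits, set per campaign, cut at about 38% in these data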;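 note: 0% = DMSO wells and 100% = medium only without gametocytes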
# Arbovirus anti: antivirals against arbovirus infection; 200,000 tested, 0.37% active; AID 1251; arbovirus infection cell-based antiviral screen; inhibition, % at 10 µM; in the data active = inhibition above about 30%
# MEKK2 mut-MEK5: signal of MEK5 binding to mutant human MEKK2 PB1 domain. percent response, % at 10 µM. 290,000 tested, 0.35% active. bead flow cytometry, Alexa488-MEK5 binding to MEKK2 mutant; in the data active = percent response above about 24%, passing the limit was not always enough
# MEKK3 PB1 HTS: MEKK3-MEK5 PB1 interaction, increase or decrease; Q99759; bead-based flow cytometry, Alexa488-MEK5 binding to MEKK3; actives lie on both sides; 0 = blocked by unlabeled MEK5, 100 = vehicle; binding response (% of control), % at 10 µM; 290,000 tested, 1.4% active; AID 1529;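 active = binding response more than 3 SD above or below the average of its plate-row segment, actives on both sides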;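 note: Alexa488 bead fluorescence after subtracting the streptavidin-only scavenger bead signal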
# Target sequence (Q99759 whole entry, looked up): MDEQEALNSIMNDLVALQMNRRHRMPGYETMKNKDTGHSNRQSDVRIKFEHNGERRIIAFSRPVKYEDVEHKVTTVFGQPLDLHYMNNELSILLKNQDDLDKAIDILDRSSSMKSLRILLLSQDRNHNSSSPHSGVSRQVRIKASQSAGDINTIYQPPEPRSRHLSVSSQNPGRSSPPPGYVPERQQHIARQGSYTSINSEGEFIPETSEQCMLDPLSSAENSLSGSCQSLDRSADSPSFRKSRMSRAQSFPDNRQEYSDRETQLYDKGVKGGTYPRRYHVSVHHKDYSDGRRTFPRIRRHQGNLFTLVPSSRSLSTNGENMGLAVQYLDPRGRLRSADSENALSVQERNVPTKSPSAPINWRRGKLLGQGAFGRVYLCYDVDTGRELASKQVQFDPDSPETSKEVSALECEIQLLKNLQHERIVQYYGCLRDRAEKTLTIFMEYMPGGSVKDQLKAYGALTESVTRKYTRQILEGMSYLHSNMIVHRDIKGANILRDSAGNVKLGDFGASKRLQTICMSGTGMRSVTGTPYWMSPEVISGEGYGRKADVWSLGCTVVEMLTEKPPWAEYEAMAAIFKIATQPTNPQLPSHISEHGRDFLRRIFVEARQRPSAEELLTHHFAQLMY
# MEKK2wt confirm: raises or lowers MEK5 binding to wildtype human MEKK2, retest; shares compounds with MEKK3 PB1 HTS; bead flow cytometry, Alexa488-MEK5 binding to MEKK2 WT; actives lie on both sides; binding response (% of control), % at 10 µM; 5,900 tested, 2.4% active; AID 1892; in the data active = binding response below about 16% or above about 210%; inactive = in between
# MEKK2mut confirm: signal of MEK5 binding to mutant human MEKK2, retest; 5,900 tested, 2% active; percent response, % at 10 µM; shares compounds with MEKK3 PB1 HTS; bead flow cytometry, Alexa488-MEK5 binding to MEKK2 mutant; AID 1893; in the data active = percent response mostly above about 71%, no sharp cut-off; inactive = mostly below about 38%;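 note: higher means compound restores mutant binding toward wildtype level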
# MEKK3-MEK5 inh: confirmation of inhibitors of MEK5 binding to human MEKK3; shares compounds with MEKK3 PB1 HTS; binding response (% of control), % at 10 µM; 5,900 tested, 1.8% active; AID 1894; bead flow cytometry, Alexa488-MEK5 binding to MEKK3; hits give low values;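 active = binding response below 72% of control, or above a set upper limit, though filed actives all read lower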;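 note: 100% = DMSO only wells and 0% = binding blocked by excess unlabeled MEK5; lower values mean stronger disruption of MEK5 binding to MEKK3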
# * hit, by the source's call; · = not tested or not shown; [ ] = remark or other dose.
SMILES,MEKK2 WT-MEK5,Pf gamet viab,Arbovirus anti,MEKK2 mut-MEK5,MEKK3 PB1 HTS,MEKK2wt confirm,MEKK2mut confirm,MEKK3-MEK5 inh
CC1(OC(=O)CCc2ccccc2)C(=O)C=C2C=C(c3ccc(C#N)cc3)N(CCN3CCOCC3)C=C2C1=O (centres undefined),138.0*,·,·,2.0,117.0,104.0,1.0,101.0
Cc1ccc(Cl)cc1N1CCN(C(=O)Cc2cn(C)c3ccccc23)CC1,117.0,·,-34.9,5.0,130.0*,106.0,4.0,107.0
COc1ccc(C(C(=O)NC2CCCCC2)N(Cc2ccco2)C(=O)c2snc(C(N)=O)c2N)cc1 (centres undefined),96.0,·,·,0.0,100.0,·,·,·
CCN(CC)CCOC(=O)c1ccc(N/C=C(/C#N)c2nc(-c3cccc(OC)c3)cs2)cc1,93.0,13.6,·,-14.0,31.0*[inhibitor],78.0,-38.0,26.0*
COC(=O)CC1Oc2ccc(C)cc2NC1=O (centres undefined),19.0*[inhibitor],·,7.1,-17.0,16.0*[inhibitor],105.0,0.0,100.0
S=C(Nc1ccccc1)Nc1cc(Cl)ccc1Oc1ccccc1,120.0,·,0.1,7.0,123.0*,97.0,-4.0,97.0
Cc1nc2cc(NC(=O)c3ccc(N4C(=O)CCC4=O)cc3)ccc2s1,105.0,-2.4,16.8,-1.0,114.0,·,·,·
CC(=O)OCC1=C(C(=O)O)N2C(=O)C(NC(=O)C(C)Cn3nc(C)c(Cl)c3C)C2SC1 (centres undefined),103.0,-32.4,4.2,-7.0,98.0,·,·,·
O=C(NCc1ccc2c(c1)OCO2)c1ccc(Br)cc1,108.0,-0.5,·,4.0,99.0,·,·,·
COc1cc(OC)c(OC)cc1CN1CCN(S(=O)(=O)c2ccc(F)cc2)CC1,119.0,·,1.2,7.0,122.0*,102.0,5.0,103.0
N=c1c2c(-c3ccccc3)c(-c3ccccc3)n(Cc3ccco3)c2ncn1Cc1ccccc1,156.0*,11.8,-42.8,17.0,110.0,162.0,40.0,105.0
Cc1ccc(CNC(=O)CCC2CCCN(C(=O)c3ccc4c(c3)OCO4)C2)o1 (centres undefined),95.0,9.5,-2.7,-7.0,93.0,·,·,·
Cn1nnc2cc(C(=O)Nc3ccc4ccccc4c3)ccc21,92.0,·,-4.1,-8.0,105.0,·,·,·
Cc1cc(C)nc(NC(=O)c2ccc([N+](=O)[O-])o2)n1,104.0,-9.0,-0.6,2.0,128.0*,97.0,-10.0,99.0
Cc1nc(C(=O)N2CCCC(N3CCN(c4ccccc4C)CC3)C2)cs1 (centres undefined),111.0,·,·,7.0,107.0,·,·,·
CCOc1ccccc1N1CCN(C(=S)NCc2ccccc2)CC1,92.0,·,19.0,-1.0,84.0,·,·,·
NC(N)=N/N=C/c1ccc(OCc2ccc(Cl)cc2)cc1,183.0*,·,-30.5,29.0*,96.0,205.0,56.0,106.0
CCc1nc(NCCO)c(C#N)c2c1CSC(C)(C)C2,61.0,9.9,·,-18.0,50.0*[inhibitor],103.0,4.0,104.0
CCOC(=O)C1=C(C)N(C)C(C)=C(C(=O)OCC)C1c1ccc(Cl)cc1,107.0,-9.6,-4.9,0.0,130.0*,21.0,-25.0,46.0*
Cc1cc(C(=O)NCCCN2CCN(c3cc(Cl)ccc3C)CC2)n(-c2ccccc2)n1,139.0*,·,-11.8,21.0,109.0,134.0,30.0,104.0
CC(C)c1ccc(N2C(=O)/C(=C/N(C)C)SC2=S)cc1,62.0*[inhibitor],-2.1,·,6.0,100.0,85.0,-10.0,88.0
CCN(CC)CCNC(=O)c1ccc2c(=O)n(CCc3ccccc3)c(=O)[nH]c2c1,135.0*,14.6,-21.6,13.0,125.0*,107.0,5.0,101.0
O=C(Nc1ccc(Br)cc1)Nc1ccccc1Cl,89.0,·,·,-16.0,88.0,·,·,·
COc1ccccc1NC(=O)C1=C(C)Nc2nnnn2C1c1ccncc1 (centres undefined),99.0,3.3,2.3,-1.0,100.0,·,·,·
CCOC(=O)c1[nH]c2ccccc2c1NC(=O)C1CCCCC1,83.0,·,-5.1,-12.0,76.0*[inhibitor],99.0,-4.0,101.0
SMILES,MEKK2 WT-MEK5,Pf gamet viab,Arbovirus anti,MEKK2 mut-MEK5,MEKK3 PB1 HTS,MEKK2wt confirm,MEKK2mut confirm,MEKK3-MEK5 inh
COc1ccc(C(=O)N(C)C2CCN(C)CC2)cc1S(=O)(=O)Nc1cc(Cl)ccc1Cl,100.0,·,·,6.0,102.0,·,·,·
Cc1ccccc1-n1c(O)c(/C=N/N2CCCCC2c2cccnc2)c(=O)[nH]c1=O (centres undefined),105.0,·,1.1,0.0,173.0*,104.0,3.0,101.0
Cc1ccc(C2=N/C(=C/c3cccs3)C(=O)N2Nc2ccccc2)cc1,52.0*[inhibitor],·,-38.3,-15.0,81.0,55.0,-18.0,91.0
CC(C)(C)c1ccc(C(O)CCCN2CCC(C(O)(c3ccccc3)c3ccccc3)CC2)cc1 (centres undefined),212.0*,·,-43.8,24.0*,84.0,142.0,33.0,107.0
COc1ccc2cnnc(SCC(=O)Nc3ccc(C(C)=O)cc3)c2c1OC,97.0,0.9,-0.6,-2.0,99.0,·,·,·
CCN1C(=NCC(C)C)N[C@@H](c2cccc(F)c2)C(C(=O)OC)=C1C,105.0,·,·,10.0,99.0,·,·,·
COc1ccc(CCNC(=O)CC(=O)N/N=C/c2ccc(Br)cc2)cc1OC,102.0,-11.1,·,1.0,97.0,·,·,·
C=CC[N+]1(CC(=O)NCc2ccc(NC(C)=O)cc2)CCOCC1,104.0,27.9,·,1.0,110.0,·,·,·
CC(C)N(Cc1ccccc1)C(=O)CC(=O)N(Cc1ccccc1)C(C)C,104.0,·,·,6.0,102.0,·,·,·
CCC(=O)Nc1cccc(C2=NOC3(C2)C[C@H](C(N)=O)N(C(=O)CC#N)C3)c1 (some centres undefined),95.0,·,·,-2.0,78.0*[inhibitor],80.0,-14.0,79.0
O=C(Nn1c(O)c(C=C2N=c3ccccc3=N2)sc1=S)c1ccc(Cl)cc1,·,0.8,-8.7,·,·,·,·,·
O=C(/C=C/c1ccccc1)NC(NC(=S)Nc1cccc(O)c1)C(Cl)(Cl)Cl (centres undefined),139.0*,5.4,-8.0,3.0,111.0,89.0,-6.0,96.0
